From the supplement of paper PMC7695840 come the findings set out here.

Where a name gives a salt, the structure may show the parent alone.

In assay [1] the test system is Staphylococcus aureus MW2 delta-mecA (mecA-). The experiment in a line: normalized GFP fluorescence (growth of mecA- strain) (fraction of control range); higher = more growth of mecA- strain. To be noted: compound concentration: 150 uM; cefoxitin: subinhibitory; fluorescent label: GFP. In a few lines: (§1)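 Pre-induced S. aureus MW2 cells carrying the gene (DsRed) and deletion cells lacking it (GFP) were combined 1:1 in LB containing a subinhibitory antibiotic dose set each day, then dispensed at 5 µL/well onto 150 μM compound (1.5% DMSO) in 1536-well plates as a single replicate. After 20 h at 37 °C and 90% humidity without shaking, DsRed (540/590) and GFP (485/520) were read. Each channel was scaled per plate between the medians of the single-strain controls, and plates with high untreated ratios and rows with DsRed/GFP >10 were excluded.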

Assay [2] deals with Staphylococcus aureus MW2 (mecA+). Description: normalized DsRed fluorescence (growth of mecA+ strain) (fraction of control range); higher = more growth of mecA+ strain. To be noted: compound concentration: 150 uM; cefoxitin: subinhibitory; fluorescent label: DsRed. In a few lines: as §1

Consider `C[C@H]1O[C@@H](O[C@H]2[C@@H](O)C[C@H](O[C@H]3[C@@H](O)C[C@H](O[C@H]4CC[C@@]5(C)[C@H](CC[C@@H]6[C@@H]5CC[C@]5(C)[C@@H](C7=CC(=O)OC7)CC[C@]65O)C4)O[C@@H]3C)O[C@@H]2C)C[C@H](O)[C@@H]1O`, for which the “normalized GFP fluorescence” value in assay [1] was determined as 0.212. Further, the “normalized DsRed fluorescence” value in assay [2] was found to be 0.724.
For `NCCc1c[nH]cn1`, in that order: 0.621 and 0.661.
For `C#C[C@]1(O)CC[C@H]2[C@@H]3CCc4cc(O)ccc4[C@H]3CC[C@@]21C` [Ethinyl Estradiol], in that order: 0.246 and 0.449.
For `CN(C)CCCN1c2ccccc2Sc2ccc(C(F)(F)F)cc21`, in that order: -0.00501 and 1.49.
On to `c1ccc(CC2=NCCN2)cc1`, for which the “normalized GFP fluorescence” value in assay [1] was 0.234. Further, in assay [2], the “normalized DsRed fluorescence” value amounted to 0.835.
On the same counts, the results for `Cc1cccc(Nc2ccccc2C(=O)O)c1C` [Mefenamic Acid] are 0.0909 and 0.169.
On the same counts, the results for `COc1ccccc1OCC(O)CO` (configuration not stated) are 0.274 and 0.991.
On the same counts, the results for `CC#C[C@]1(O)CC[C@H]2[C@@H]3CCC4=CC(=O)CCC4=C3[C@@H](c3ccc(N(C)C)cc3)C[C@@]21C` are 0.622 and 0.695.
As for `CC(Oc1c(Cl)cccc1Cl)C1=NCCN1` (configuration not stated), the “normalized GFP fluorescence” value in assay [1] worked out at 0.693. In addition, the “normalized DsRed fluorescence” value in assay [2] was found to be 0.569.
Turning to `CN1C(=O)OC(C)(C)C1=O`, in assay [1], the “normalized GFP fluorescence” value was determined as 0.0459. In addition, the “normalized DsRed fluorescence” value in assay [2] came to 1.31.
On the same counts, the results for `COc1ccc2c(c1)c(CC(=O)O)c(C)n2C(=O)c1ccc(Cl)cc1` are -0.013 and 0.261.
For `C[C@@H]1C[C@H]2[C@@H]3CCC4=CC(=O)C=C[C@]4(C)[C@@]3(F)[C@@H](O)C[C@]2(C)[C@@]1(O)C(=O)CO`, in that order: 0.309 and 0.687.
With `CC1(C)O[C@@H]2C[C@H]3[C@@H]4CCC5=CC(=O)C=C[C@]5(C)[C@H]4[C@@H](O)C[C@]3(C)[C@]2(C(=O)CO)O1`, the “normalized GFP fluorescence” value in assay [1] worked out at 0.387. Further, the “normalized DsRed fluorescence” value in assay [2] was determined as 1.36.
For `CCN1CC(CCN2CCOCC2)C(c2ccccc2)(c2ccccc2)C1=O` (configuration not stated), in that order: 0.294 and 0.634.
For `Cc1cccc(C)c1OCC(=O)N[C@@H](Cc1ccccc1)[C@@H](O)C[C@H](Cc1ccccc1)NC(=O)[C@H](C(C)C)N1CCCNC1=O` [Lopinavir (ABT-378)], in that order: 0.126 and 0.671.
On the same counts, the results for `CCCNS(=O)(=O)Nc1ncnc(OCCOc2ncc(Br)cn2)c1-c1ccc(Br)cc1` [Macitentan] are 0.0399 and 0.379.
Turning to `CCOC(=O)O[C@]1(C(=O)COC(=O)CC)CC[C@H]2[C@@H]3CCC4=CC(=O)C=C[C@]4(C)[C@H]3[C@@H](O)C[C@@]21C`, the “normalized GFP fluorescence” value in assay [1] worked out at 0.129. The “normalized DsRed fluorescence” value in assay [2] was 1.07.
For `CC[N+](CC)(CC)CCOc1cccc(OCC[N+](CC)(CC)CC)c1OCC[N+](CC)(CC)CC`, in that order: 0.163 and 0.336.
Take `CC(C)(Sc1cc(C(C)(C)C)c(O)c(C(C)(C)C)c1)Sc1cc(C(C)(C)C)c(O)c(C(C)(C)C)c1`: in assay [1], the “normalized GFP fluorescence” value turned out to be 0.792. Also, in assay [2], the “normalized DsRed fluorescence” value came out at 0.839.
On the same counts, the results for `C[N+](C)(C)CCO.[Cl-]` are 0.657 and 0.615.
`Cc1noc(NS(=O)(=O)c2ccc(N)cc2)c1C`: the “normalized GFP fluorescence” value in assay [1] came out at 0.025. Further, the “normalized DsRed fluorescence” value in assay [2] amounted to 0.437.
In the case of `CCNC(=O)CCC/C=C\C[C@@H]1[C@@H](/C=C/[C@@H](O)CCc2ccccc2)[C@H](O)C[C@@H]1O` [Bimatoprost], the “normalized GFP fluorescence” value in assay [1] is 0.224. Moreover, the “normalized DsRed fluorescence” value in assay [2] was found to be 0.865.
For `C[C@]12C=CC(=O)C=C1CC[C@@H]1[C@@H]2[C@@H](O)C[C@@]2(C)[C@H]1CC[C@]2(O)C(=O)COC(=O)CCC(=O)O`, in that order: 0.461 and 1.04.
For `NC(N)=Nc1nc(CSCC/C(N)=N/S(N)(=O)=O)cs1`, in that order: 0.53 and 0.755.
For `CN(C)CCN(Cc1cccs1)c1ccccn1`, in that order: 0.185 and 0.778.
Regarding `CC(C)(Oc1ccc(CCNC(=O)c2ccc(Cl)cc2)cc1)C(=O)O`, in assay [1], the “normalized GFP fluorescence” value was found to be 0.407. The “normalized DsRed fluorescence” value in assay [2] was determined as 0.804.
For `Cc1nnc(C(=O)NC(C)(C)c2nc(C(=O)NCc3ccc(F)cc3)c(O)c(=O)n2C)o1` [Raltegravir (MK-0518)], in that order: 0.051 and 0.507.
Take `CC(C(=O)O)c1ccc(-c2ccccc2)c(F)c1` (configuration not stated): the “normalized GFP fluorescence” value in assay [1] came out at 0.201. Besides, the “normalized DsRed fluorescence” value in assay [2] amounted to 0.435.
For the compound `O=C(O)P(=O)(O)O`, in assay [1], the “normalized GFP fluorescence” value was found to be 0.285. The “normalized DsRed fluorescence” value in assay [2] turned out to be 0.7.
For `OC(CCN1CCCCC1)(c1ccccc1)C1CC2C=CC1C2` (configuration not stated) [Biperiden hydrochloride], in that order: 0.119 and 0.714.
For `Nc1ncn([C@@H]2O[C@H](CO)[C@@H](O)[C@H]2O)c(=O)n1`, in that order: 0.292 and 0.51.
With `CC(C)[C@H](N)C(=O)OCC(CO)OCn1cnc2c(=O)nc(N)[nH]c21` (some centres not stated), in assay [1], the “normalized GFP fluorescence” value was found to be 0.546. For the same compound, in assay [2], the “normalized DsRed fluorescence” value is 0.722.
For `Cc1ccccc1OCC(O)CO` (configuration not stated), in that order: 0.392 and 0.853.
`COCCCOc1ccnc(C[S+]([O-])c2nc3ccccc3[nH]2)c1C` (configuration not stated): the “normalized GFP fluorescence” value in assay [1] came out at 0.186. The “normalized DsRed fluorescence” value in assay [2] is 0.865.
For `CCN(CC)C(=O)/C(C#N)=C/c1cc(O)c(O)c([N+](=O)[O-])c1` [Entacapone], in that order: 0.111 and 1.35.
For `CC1(C)S[C@@H]2[C@H](NC(=O)COc3ccccc3)C(=O)N2[C@H]1C(=O)O`, in that order: 0.0184 and 0.0783.
